Most compounds without a hit are left out; they make up all but 8.1% or so of the library.
RORg inh: blocks mouse ROR gamma transcriptional activity; P51450; Drosophila S2 Gal4-RORgamma UAS-luciferase reporter, 20 h; Potency, µM (doses to about 53.6 µM), hits mostly inhibitors; actives 5.4% (n = 310,000); AID 2551; note: nearly all actives have a fitted effect of over 60% in size
Target sequence (P51450 whole entry, looked up, the tested form may be a part): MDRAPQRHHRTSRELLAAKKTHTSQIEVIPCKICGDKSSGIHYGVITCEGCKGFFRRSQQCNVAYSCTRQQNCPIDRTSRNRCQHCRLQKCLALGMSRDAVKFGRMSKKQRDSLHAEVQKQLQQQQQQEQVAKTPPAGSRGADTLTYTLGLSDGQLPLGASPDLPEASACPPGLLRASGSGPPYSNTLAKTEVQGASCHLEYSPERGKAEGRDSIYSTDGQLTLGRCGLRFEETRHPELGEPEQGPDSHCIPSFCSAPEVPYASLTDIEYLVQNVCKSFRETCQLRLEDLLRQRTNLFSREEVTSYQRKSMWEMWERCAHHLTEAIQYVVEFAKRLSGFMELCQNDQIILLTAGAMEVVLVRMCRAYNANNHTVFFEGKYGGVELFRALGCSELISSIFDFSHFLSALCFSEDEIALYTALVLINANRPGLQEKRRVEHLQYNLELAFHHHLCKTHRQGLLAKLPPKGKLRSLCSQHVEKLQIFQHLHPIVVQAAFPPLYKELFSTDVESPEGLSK
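Using a luciferase readout, inhibitors were identified by reduced reporter activity in Drosophila cells coexpressing a copper-inducible Gal4–ROR gamma fusion and UAS-driven Photinus luciferase, incubated 20 hr after 700 uM copper sulfate.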
Sfp PPTase inh: inhibitors of Bacillus subtilis Sfp phosphopantetheinyl transferase | Q9F4F7 | Biochemical Sfp PPTase activity, qHTS | Potency, µM, hits mostly inhibitors | actives 3.5% (n = 310,000) | AID 1490;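 note: the enzyme is Sfp with the accession as filed and its product quenches rhodamine fluorescence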
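Reaction rates are the 30-min fluorescence difference (ex 525, em 598 nm) in wells containing 15 nM Sfp, 5 uM rhodamine-CoA and 12.5 uM BHQ-2-YbbR at pH 7.6 with 10 mM MgCl2.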
VP16 counter: inhibits Gal4-VP16 luciferase reporter, ROR gamma counter-screen | Drosophila S2 Gal4-VP16 UAS-luciferase, luminescence, 20 h | Potency, µM (doses to about 53.6 µM), hits mostly inhibitors | actives 3.5% (n = 310,000) | AID 2546;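 note: Gal4-VP16 expression switched on by copper sulfate through the metallothionein promoter; nearly all actives have a fitted effect of over 50% in size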
PINK1 expr mod: changes PINK1 expression | PINK1 immunofluorescence, high-content cytometry, 24 h | Potency, µM (top dose mostly 76.6 µM), most hits filed as activators | actives 0.2% (n = 410,000); active = well fitted activation curve with a large enough effect; inconclusive = small, poorly fitted or top-dose-only effect; cell line not stated here; note: nearly all actives have a fitted effect of over 65% in size
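PINK1 protein, normally rapidly degraded, was detected by immunofluorescence after 24 hour compound treatment of a stable cell line. Titration data (5 concentrations) came from laser-scanning cytometry, with CCCP-treated wells as controls.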
Epigenetic reg: epigenetic control regulation, reporter derepression. murine LDR cells, GFP reporter derepression, 30 h. Potency, µM (series often up to 53.9 µM), most hits filed as activators. actives 0.2% (n = 280,000); note: nearly all actives have a fitted effect of over 60% in size
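Murine LDR cells bearing a silenced CMV-driven GFP reporter were exposed to compound for 30 h at 37 C. After PBS washes, GFP-positive cells (20-120 um objects) counted by laser-scanning microplate cytometry.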
ClpP mod: qHTS Assay for Activators of ClpP | ATP-dependent Clp protease proteolytic subunit (Bacillus subtilis (strain 168)), P80244 | purified B. subtilis ClpP, FRET peptide cleavage, 20 min | Potency, µM (doses to about 57.5 µM) | actives 1.9% (n = 340,000) | AID 651965, 2013; active = well fitted falling curve with a large enough effect; inconclusive = small, poorly fitted or top-dose-only effect; inactive = no such curve, though single readings can be large or run the other way; note: the source files actives as falling curves though it sought activators and does not explain the sign; nearly all actives have a fitted effect of over 65% in size
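Buffer: 100 mM Tris/HCl pH8, 100 mM KCl, 0.05% low protease BSA, 2.5% glycerol, 0.01% Tween-20. ClpP 10 microg/mL final; 20 min RT; delta FRET normalized to ADEP and DMSO controls.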
Numbers stand for hits; - = inactive; ? = inconclusive; . = no result given; [ ] = dose if it differs, or a comment. Unless noted, calls come from the whole dose curve; as a rule, active = well fitted curve in the direction sought with a large enough effect; inconclusive = small, poorly fitted or top-dose-only effect, or another doubt; inactive = no such curve, though single readings can be large; an effect the other way counts as inactive or inconclusive.

SMILES	RORg inh	Sfp PPTase inh	VP16 counter	PINK1 expr mod	Epigenetic reg	ClpP mod
CC(=O)NC1CCCc2c1cnn2-c1ccc(C(C)(C)C)cc1 (stereo not drawn)	?	-	-	-	.	-
Cc1cc(N2CCN(C)CC2)nc2ccc(NC(=S)N3CCN(c4ccc(Cl)cc4)CC3)cc12	?	45µM	?	-	-	.
O=c1c2ccccc2nc(-c2ccc(Cl)c(Cl)c2)n1O	?	-	?	-	-	-
O=C(NC1CCCCC1)Sc1ccc(Cl)cc1	-	28µM	-	-	-	-
CCN1c2ccccc2-c2nc(SCC(=O)NCc3ccc(Cl)cc3)ncc2S1(=O)=O	.	.	.	-	?	-
CCOc1ccc(N2C(=O)/C(=C/c3cccs3)N(CC(=O)OC)C2=S)cc1	-	-	-	-	-	-
COc1ccc(S(=O)(=O)Nc2ccncc2)c(C)c1C	-	89µM	-	-	-	.
O=C(c1ccccc1)N1CCc2cc(CNS(=O)(=O)c3ccc(Cl)s3)ccc21	.	.	.	-	-	-
COCCNC(=S)N/N=C(\C)c1ccc(O)cc1	22µM	-	?	-	-	-
CCOc1ccc(C(C)(N)C(=O)O)cc1 (stereo not drawn)	-	-	-	-	-	-
Cc1cnc(NC(=O)C2CC(=O)N(c3ccc4c(c3)OCCO4)C2)s1 (stereo not drawn)	.	.	.	-	.	28.2µM
S=c1[nH]nc(-c2ccc3ccccc3n2)n1-c1ccccc1	1.41µM	-	2µM	-	-	-
COCCCNC(=O)CCC(=O)N1Cc2ccccc2Oc2ncccc21	.	.	.	-	-	-
CCOC(=O)c1cc(-c2ccc(C)cc2)n(CC(=O)NC2CCCCCC2)c1C	.	.	.	-	-	-
COc1ccccc1-c1noc(-c2ccc(NCC3CCCO3)c([N+](=O)[O-])c2)n1 (stereo not drawn)	.	.	.	-	-	-
Cc1ccc(-n2ncc3c(NCc4cccnc4)ncnc32)c(C)c1	?	-	18µM	-	-	-
COc1cccc2c1ncc1c(-c3ccc(C)cc3)nn(-c3cccc([N+](=O)[O-])c3)c12	.	.	.	-	?	-
Cc1c(Cl)cccc1N/C(SCC(=O)N1CCCCCC1)=C(/C#N)c1nc2ccccc2s1	8.91µM	-	-	-	-	-
O=C(COC(=O)c1ccc(O)cc1O)c1ccc2c(c1)OCO2	7.1µM	-	?	-	.	-
CCN(CC)CCN(Cc1cc2cc(C)ccc2[nH]c1=O)C(=S)NCc1ccco1	-	56.2µM	-	-	-	-
COc1ccc2c(c1)Cc1sc(NC(=O)c3ccccc3)nc1-2	11.2µM	50.1µM	-	-	-	-
C=C(C)COc1ccc(-c2[nH]ncc2Oc2ccc(OC)cc2)c(O)c1	13µM	-	?	-	-	-
N#CC1=C(SCC(=O)c2ccccc2)NC2=C(C(=O)CCC2)C1c1ccco1 (stereo not drawn)	?	32µM	?	-	-	-
Cc1ccc(Cl)cc1Nc1nc2ccccc2n2c(C)nnc12	.	.	.	-	-	-
Cc1cccc(OCC(=O)NC(=S)NNC(=O)c2ccncc2)c1	?	18µM	?	-	.	-
SMILES	RORg inh	Sfp PPTase inh	VP16 counter	PINK1 expr mod	Epigenetic reg	ClpP mod
COc1ccc(-n2nc(C(=O)N3CCN(c4cccc(C)c4)C(C)C3)c3c4ccccc4n(C)c3c2=O)cc1Cl (stereo not drawn)	.	.	.	-	-	-
CC(=O)N1c2ccc(S(=O)(=O)N3CCCCCC3)cc2CC1C(=O)NCc1cccc(C)c1 (stereo not drawn)	.	.	.	-	-	-
NS(=O)(=O)c1ccc(CNC(=S)Nc2ccc(F)c(Cl)c2)cc1	-	-	?	-	-	.
Cc1ccc(S(=O)(=O)N2CCN(c3nc(-c4ccc(C)s4)nc4ccccc34)CC2)cc1	.	.	.	-	.	-
O=C(Nc1nccs1)c1cccc2ccccc12	?	-	-	-	.	-
CCC(C)[C@H]1CNC(=S)N1CCc1cc(C(F)(F)F)cc(C(F)(F)F)c1 (stereo partly drawn)	2.24µM	-	3.98µM	-	-	-
CC1(C(=O)CSc2ncn[nH]2)CCC(=O)O1 (stereo not drawn)	-	56µM	-	.	-	.
COc1ccccc1CNC(=O)c1ccc2[nH]c(C)c(C)c2c1	.	.	.	-	-	-
Cc1c(C(=O)N2CCN(c3ccccn3)CC2)oc2c(F)cccc12	-	-	-	-	.	.
